Records with an inconclusive call do not appear. Activity calls are given as the source filed them. Unless noted, the call rests on the fitted dose curve; in most records, active means well fitted inhibition curve with a large enough effect; inconclusive means small, poorly fitted or top-dose-only effect; inactive means flat fitted curve, though single readings scatter.

System in one assay: not listed separately
Description: qHTS drug screen for cell cycle checkpoint inhibitors in PARPi-resistant BRCA-mutant ovarian cancer cell lines. (AID 1963452; calls by dose curve). Particulars: PEO1/OlaR viability, CellTiter-Glo luminescence, 96 h; stronger effect = lower value. The gist of the method:
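PEO1, PEO4 and PEO1/OlaR ovarian cancer cells, 600 per well, exposed 96 h at 37C to a dilution series. Viability read by CellTiter-Glo luminescence, normalized to DMSO and empty wells; activity summarized as Z-AUC.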
In general terms: qHTS replaces the single test concentration by a dilution series.
With `O=c1c(-n2ccnn2)c[nH]n1-c1cc(N2CCOCC2)ncn1`, the Z-AUC is 1.14 (inactive).
On the same count and under the same terms, next, `Oc1ccc(Nc2nc(-c3ccc(Cl)cc3)cs2)cc1`: -0.146 (inactive).
Turning to `Nc1ncnc2c1ncn2[C@@H]1O[C@H](CO)C[C@H]1O`, the Z-AUC is 1.48 (inactive).
The same measure, in the same setting: next, `COc1ccc(CNC(=O)Nc2ncc([N+](=O)[O-])s2)cc1`: -1.06 (inactive).
The same measure, in the same setting: next, `CC(C)N(CCCNC(=O)Nc1ccc(C(C)(C)C)cc1)C[C@H]1O[C@@H](n2cc(Br)c3c(N)ncnc32)[C@H](O)[C@@H]1O`: 0.222 (inactive); `Cn1cc(-c2cnc3ccc4ccc(CS(=O)(=O)NCc5ccccn5)cc4c(=O)c3c2)cn1`: -1.05 (inactive).
Still for that read-out and setting: next, `CCN(CCCOc1ccc2c(Nc3cc(CC(=O)Nc4cccc(F)c4)[nH]n3)ncnc2c1)CCOP(=O)(O)O`: 1.19 (inactive).
On to `O=C(NNc1ccccc1)c1ccncc1`, for which the Z-AUC was 1.21 (inactive).
Same read-out and setting: for `Cc1nc2ccc(C(=O)N3CCC4(CC3)CC(=O)c3c(cnn3C(C)C)C4)cc2[nH]1` the value was -0.421 (inactive); for `CNCc1ccc(C)c(NC(=O)c2ccc(Nc3nc(-c4ccccc4)c4ccccc4n3)cc2)c1`, -0.484 (inactive).
Same read-out and setting: for `CC1CCC(n2c3cnccc3c3cnc(Nc4ccc5c(n4)CCN(C(=O)CO)C5)nc32)CC1` (stereo not given) the value was 0.557 (inactive); for `C=CC(=O)Nc1cc(Nc2nccc(-c3cn(C)c4ccccc34)n2)c(OC)cc1N(C)CCN(C)C`, -0.422 (inactive).

The same assay, now with this note: PEO1/OlaR viability, CellTiter-Glo luminescence, 96 h; measured here: PEO1 parental Z-AUC; stronger effect = lower value.
Consider `O=c1c(-n2ccnn2)c[nH]n1-c1cc(N2CCOCC2)ncn1`, for which the Z-AUC was 0.854.
Still for that read-out and setting: next, `Oc1ccc(Nc2nc(-c3ccc(Cl)cc3)cs2)cc1`: 0.0588; `Nc1ncnc2c1ncn2[C@@H]1O[C@H](CO)C[C@H]1O`: 0.932.
The same measure, in the same setting: next, `COc1ccc(CNC(=O)Nc2ncc([N+](=O)[O-])s2)cc1`: -0.517.
Consider `CC(C)N(CCCNC(=O)Nc1ccc(C(C)(C)C)cc1)C[C@H]1O[C@@H](n2cc(Br)c3c(N)ncnc32)[C@H](O)[C@@H]1O`, for which the Z-AUC amounted to 0.00626.
The same measure, in the same setting: next, `Cn1cc(-c2cnc3ccc4ccc(CS(=O)(=O)NCc5ccccn5)cc4c(=O)c3c2)cn1`: -0.542.
Take `CCN(CCCOc1ccc2c(Nc3cc(CC(=O)Nc4cccc(F)c4)[nH]n3)ncnc2c1)CCOP(=O)(O)O`: the Z-AUC was found to be 0.684.
Same read-out and setting: next, `O=C(NNc1ccccc1)c1ccncc1`: 0.257; `Cc1nc2ccc(C(=O)N3CCC4(CC3)CC(=O)c3c(cnn3C(C)C)C4)cc2[nH]1`: -0.389; `CNCc1ccc(C)c(NC(=O)c2ccc(Nc3nc(-c4ccccc4)c4ccccc4n3)cc2)c1`: -0.199.
The same measure, in the same setting: for `CC1CCC(n2c3cnccc3c3cnc(Nc4ccc5c(n4)CCN(C(=O)CO)C5)nc32)CC1` (stereo not given) the value was 1.18; for `C=CC(=O)Nc1cc(Nc2nccc(-c3cn(C)c4ccccc34)n2)c(OC)cc1N(C)CCN(C)C`, -0.39.

The assay is the same for the next values; noted with them: PEO1/OlaR viability, CellTiter-Glo luminescence, 96 h; measured here: PEO4 Z-AUC; stronger effect = lower value.
Regarding `O=c1c(-n2ccnn2)c[nH]n1-c1cc(N2CCOCC2)ncn1`, the Z-AUC was determined as 1.55.
The same measure, in the same setting: next, `Oc1ccc(Nc2nc(-c3ccc(Cl)cc3)cs2)cc1`: 0.0633; `Nc1ncnc2c1ncn2[C@@H]1O[C@H](CO)C[C@H]1O`: 0.673; `COc1ccc(CNC(=O)Nc2ncc([N+](=O)[O-])s2)cc1`: -0.518.
Still for that read-out and setting: next, `CC(C)N(CCCNC(=O)Nc1ccc(C(C)(C)C)cc1)C[C@H]1O[C@@H](n2cc(Br)c3c(N)ncnc32)[C@H](O)[C@@H]1O`: -0.104; `Cn1cc(-c2cnc3ccc4ccc(CS(=O)(=O)NCc5ccccn5)cc4c(=O)c3c2)cn1`: -0.899; `CCN(CCCOc1ccc2c(Nc3cc(CC(=O)Nc4cccc(F)c4)[nH]n3)ncnc2c1)CCOP(=O)(O)O`: 0.183.
For `O=C(NNc1ccccc1)c1ccncc1`, the Z-AUC turned out to be 0.154.
As for `Cc1nc2ccc(C(=O)N3CCC4(CC3)CC(=O)c3c(cnn3C(C)C)C4)cc2[nH]1`, the Z-AUC is -0.0398.
The same measure, in the same setting: for `CNCc1ccc(C)c(NC(=O)c2ccc(Nc3nc(-c4ccccc4)c4ccccc4n3)cc2)c1` the value was -0.532.
Same read-out and setting: next, `CC1CCC(n2c3cnccc3c3cnc(Nc4ccc5c(n4)CCN(C(=O)CO)C5)nc32)CC1` (stereo not given): 0.34; `C=CC(=O)Nc1cc(Nc2nccc(-c3cn(C)c4ccccc34)n2)c(OC)cc1N(C)CCN(C)C`: -1.1.

In the next assay the test system is HaCat. Put plainly: Cytotoxic Profiling of Annotated Libraries Using Quantitative High-Throughput Screening (AID 1296008). Further: nearly all actives have a fitted effect of over 60% in size. Further: potency means the concentration at half of the fitted maximal effect. On max response: on the % scale 0 is the no-effect control and ±100 the full control effect. Particulars: Five cell lines viability, CellTiter-Glo ATP luminescence, 48-72 h; max response: stronger effect = lower value. The gist of the method:
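Cells exposed to compounds for 48 or 72 hr at 37 degrees Celsius. Viability read as ATP-coupled luminescence with CellTiter-Glo after 10 min at room temperature.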
In general terms: Cellular ATP, detected with luciferase, serves as a proxy for viable cell number.
As for `O=c1c(-n2ccnn2)c[nH]n1-c1cc(N2CCOCC2)ncn1`, the Potency was 1.86 µM (active).
With `Oc1ccc(Nc2nc(-c3ccc(Cl)cc3)cs2)cc1`, the max response was -8.45% (inactive).
The same measure, in the same setting: next, `Nc1ncnc2c1ncn2[C@@H]1O[C@H](CO)C[C@H]1O`: -125% (inactive).
For `OCC(Cc1ccccc1)Nc1nc(Oc2ccc3c(c2)CCC3)nc2c1ncn2Cc1ccc(-c2ccccc2)cc1` (stereo not given), the Potency is 18.4 µM (active).
With `Cc1cc2nc(NCCCO)n(CC(=O)c3cc(C(C)(C)C)c(O)c(C(C)(C)C)c3)c2cc1C`, the max response is -19.8% (inactive).
Same read-out and setting: next, `CC1(C)CC23[C@@H]4CC(=O)[C@@H]2COC(=O)[C@@H]3CC[C@H]41`: -1.08% (inactive).
With `CC[C@H](CO)Nc1nc(Nc2cccc(-c3ccccn3)c2)c2ncn(C(C)C)c2n1`, the Potency is 18.4 µM (active).
For `Cc1ccccc1C(=O)Nc1ccc(C(=O)N2CCC[C@@H](O)c3cc(Cl)ccc32)c(C)c1`, the max response was -22.4% (inactive).
Still for that read-out and setting: for `CCCCn1c(-c2ccccc2)nc(-c2ccccc2)c1CN(Cc1ccc2c(c1)OCO2)Cc1ccc2c(c1)OCO2` the value was -27.1% (inactive); for `CCOC(=O)c1cccc(CNc2ccc(N(C)C(=O)Nc3ccccc3)cc2)c1`, -23.2% (inactive).
Consider `CC1CCN(C(c2ccc(F)cc2)c2ccc(C(C)C(=O)O)cc2-c2ccc(C(F)(F)F)cc2)CC1` (stereo not given), for which the max response was 1.13% (inactive).
As for `O=C(NC(NC(=S)Nc1ccc(F)c([N+](=O)[O-])c1)C(Cl)(Cl)Cl)C(c1ccccc1)c1ccccc1` (stereo not given), the max response was -1.87% (inactive).
On the same count and under the same terms, for `COc1ccc(CNC(=O)Nc2ncc([N+](=O)[O-])s2)cc1` the value was 3.95% (inactive); for `OCC(CO)(CO)NCC(O)Cn1c2ccc(Cl)cc2c2cc(Cl)ccc21` (stereo not given), 1.65% (inactive).
The same measure, in the same setting: next, `COCCOCCOc1ccc(C2=N[C@@](C)(C(=O)O)CS2)c(O)c1`: -22.3% (inactive).
Consider `COc1cc(N2CCOCC2)ccc1Nc1ncc(F)c(Nc2ccccc2NS(C)(=O)=O)n1`, for which the Potency is 7.31 µM (active).
Consider `CC(=O)C1=C(O)C2c3c[nH]c4cccc(c34)CC2C(C)(C)N(C)C1=O` (stereo not given), for which the max response is -23.8% (inactive).
Same read-out and setting: for `CC(C)N(CCCNC(=O)Nc1ccc(C(C)(C)C)cc1)C[C@H]1O[C@@H](n2cc(Br)c3c(N)ncnc32)[C@H](O)[C@@H]1O` the value was -3.75% (inactive).
`O=C(c1ccc(F)c(F)c1Nc1ccc(I)cc1F)N1CC(O)(C2CCCCN2)C1` (stereo not given): the Potency is 23.1 µM (active).
Take `O=[N+]([O-])c1ccc(-[n+]2nc(-c3ccccc3)nn2-c2ccc(I)cc2)cc1`: the max response is -29.5% (inactive).
Same read-out and setting: for `CC(=O)N[C@@H](CC(=O)O)C(=O)N[C@@H](CCC(=O)O)C(=O)N[C@H](C(=O)N[C@@H](CC(=O)O)C(=O)Nc1ccc2c(C)cc(=O)oc2c1)C(C)C` the value was -44.8% (inactive); for `CC1CCCC(SCC(O)C(=O)O)CC(=O)c2c(O)cc(O)cc2CC(=O)O1` (stereo not given), -1.3% (inactive).
On the same count and under the same terms, next, `COc1ccccc1NC(=O)Nc1ccc2ccccc2c1`: -10% (inactive); `CN1CCN(C(=O)c2ccc(Nc3nccc(-c4cccs4)n3)cc2Cl)CC1`: -21.8% (inactive); `Cn1cc(-c2cnc3ccc4ccc(CS(=O)(=O)NCc5ccccn5)cc4c(=O)c3c2)cn1`: -3.23% (inactive).
As for `C=C(C)[C@@H]1CC[C@]2(C(=O)O)CC[C@]3(C)C(CCC4[C@@]5(C)C[C@@H](O)[C@H](O)C(C)(C)C5CC[C@]43C)C12` (stereo not given in full), the max response was -24.1% (inactive).
Consider `CCN(CCCOc1ccc2c(Nc3cc(CC(=O)Nc4cccc(F)c4)[nH]n3)ncnc2c1)CCOP(=O)(O)O`, for which the Potency is 2.06 µM (active).
As for `CC(C)CCC[C@@H](C)[C@H]1CC[C@H]2[C@@H]3CC=C4C[C@@H](OC(=O)NCCN(C)C)CC[C@]4(C)[C@H]3CC[C@]12C`, the max response was -22.1% (inactive).
Same read-out and setting: for `O=C(NNc1ccccc1)c1ccncc1` the value was -7.12% (inactive); for `Cc1nc2ccc(C(=O)N3CCC4(CC3)CC(=O)c3c(cnn3C(C)C)C4)cc2[nH]1`, -28.8% (inactive); for `CC(C)(C)c1ccc(CNC(=S)NCc2ccc(NS(C)(=O)=O)c(F)c2)cc1`, -44.1% (inactive).
Same read-out and setting: for `CC1CCC(n2c3cnccc3c3cnc(Nc4ccc5c(n4)CCN(C(=O)CO)C5)nc32)CC1` (stereo not given) the value was -0.578% (inactive).
As to `C=CC(=O)Nc1cc(Nc2nccc(-c3cn(C)c4ccccc34)n2)c(OC)cc1N(C)CCN(C)C`, the Potency is 1.03 µM (active).
Same read-out and setting: next, `COc1cc2ncnc(Nc3ccc(Oc4ccccc4)cc3)c2cc1OC`: 7.31 µM (active).

The record behind these values is PubChem BioAssay (NCATS).
